Assay results as given in PubChem BioAssay AID1159580 (chemical genetic matrix, 2015).
The whole screen tested about 5,500 compounds, of which about 2,000 (36%) were called active. Roughly 18% stayed inconclusive and do not appear here. Cut-off read from the data, not from the text of the source: active = normalized growth mostly below about 0.91 (no sharp cut-off); inconclusive = no clear call, values can overlap the other calls; inactive = mostly above about 0.92. The list shows a part of the results.

Test: chemical genetic growth profiling, strain panel (AID 1159580);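 note: tested at 20 µM; growth read once vehicle control cultures reached saturation at 30 °C; 1 = growth at the plate median or of vehicle wells; lower values mean less growth of the strain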
Conditions: S. cerevisiae deletion strains, growth OD

Measured: normalized growth

O=C1C(Cl)=C(Oc2cc(Cl)c(Cl)cc2Cl)C(=O)c2ccccc21
active: locus YAR019C, strain CDC15, hits give low values 0.215 | locus YBR136W, strain MEC1, hits give low values 0.516 | locus YDL101C, strain DUN1, hits give low values 0.524 | locus YDL132W, strain cdc53, hits give low values 0.41 | locus YDL214C, strain PRR2, hits give low values 0.114 | locus YDR052C, strain DBF4, hits give low values 0.546 | locus YDR054C, strain cdc34, hits give low values 0.133 | locus YDR477W, strain SNF1, hits give low values 0.125 | locus YER123W, strain YCK3, hits give low values 0.122 | locus YER133W, strain GLC7, hits give low values 0.126 | locus YFL029C, strain CAK1, hits give low values 0.236 | locus YFR019W, strain FAB1, hits give low values 0.104 | locus YFR028C, strain CDC14, hits give low values 0.149 | locus YGR040W, strain KSS1, hits give low values 0.14 | locus YGR052W, strain FMP48, hits give low values 0.126 | locus YGR092W, strain DBF2, hits give low values 0.352 | locus YHR030C, strain SLT2, hits give low values 0.122 | locus YHR079C, strain IRE1, hits give low values 0.333 | locus YHR082C, strain KSP1, hits give low values 0.148 | locus YHR205W, strain SCH9, hits give low values 0.125 | locus YJL095W, strain BCK1, hits give low values 0.114 | locus YJL128C, strain PBS2, hits give low values 0.11 | locus YJL157C, strain FAR1, hits give low values 0.303 | locus YJR066W, strain TOR1 (second series), hits give low values 0.119 | locus YJR066W, strain TOR1, hits give low values 0.12 | locus YKL048C, strain ELM1, hits give low values 0.658 | locus YKL067W, strain YNK1, hits give low values 0.32 | locus YKL101W, strain HSL1, hits give low values 0.38 | locus YKL193C, strain SDS22, hits give low values 0.174 | locus YKL203C, strain TOR2, hits give low values 0.13 | locus YLR113W, strain HOG1, hits give low values 0.171 | locus YLR133W, strain CKI1, hits give low values 0.294 | locus YLR403W, strain SFP1, hits give low values 0.197 | locus YML070W, strain DAK1, hits give low values 0.105 | locus YMR001C, strain CDC5, hits give low values 0.11 | locus YMR205C, strain PFK2 (second series), hits give low values 0.538 | locus YMR277W, strain FCP1, hits give low values 0.117 | locus YNL020C, strain ARK1, hits give low values 0.555 | locus YNL183C, strain NPR1, hits give low values 0.128 | locus YNL207W, strain RIO2, hits give low values 0.537 | locus YNL222W, strain SSU72, hits give low values 0.522 | locus YNL307C, strain MCK1 (second series), hits give low values 0.246 | locus YOL078W, strain AVO1, hits give low values 0.161 | locus YOL136C, strain PFK27, hits give low values 0.11 | locus YOR061W, strain CKA2, hits give low values 0.519 | locus YOR119C, strain RIO1, hits give low values 0.118 | locus YOR231W, strain MKK1, hits give low values 0.294 | locus YPL031C, strain PHO85, hits give low values 0.225 | locus YPL153C, strain RAD53, hits give low values 0.318 | locus YPL204W, strain HRR25, hits give low values 0.327 | locus YPL209C, strain IPL1, hits give low values 0.581 | locus YPL256C, strain CLN2, hits give low values 0.183 | locus YPR025C, strain CCL1, hits give low values 0.543 | strain TSCII, hits give low values 0.345
inactive: locus YDL017W, strain CDC7, hits give low values 0.912 | locus YDL028C, strain MPS1, hits give low values 0.936 | locus YFL009W, strain cdc4, hits give low values 0.922 | locus YFR003C, strain YPI1, hits give low values 0.941 | locus YIL147C, strain SLN1, hits give low values 0.938 | locus YJR016C, strain ILV3, hits give low values 0.917 | locus YNL006W, strain LST8, hits give low values 0.95 | locus YOR329C, strain SCD5, hits give low values 0.94 | locus YPR111W, strain DBF20, hits give low values 0.897
